Results on 62 molecules are retold here after ChEMBL document CHEMBL3988442, “University of Dundee, Small-Polar-MMV Screening Library” (2021).

About 440 (0.52%) of roughly 85,000 compounds showed an effect of 50% or more. The sample as a whole holds a higher share of strong results than the screen did.

This assay in a line: In vitro enzyme assay to detect hydrolysis of chlorophenol red-beta-D-[…] directly proportional to the number of Toxoplasma stably expressing beta-galactosidase. It is filed as functional, organism-based, Toxoplasma gondii. More on the design: scale not given: in the data most compounds retested in dose-response had high values.

`COc1ccc2[nH]cc(-c3ccnc(N4CCC(C)CC4)n3)c2c1`: for the setting “10 µM”, the “Percent Effect” value was 11.49%.
With `Cc1ncc(CN2CCOC(c3ccc(-c4ccccc4F)cn3)C2)s1` (configuration not stated), where the note is “10 µM”, the “Percent Effect” value was found to be 56.75%.
On the same count and under the same terms, with `c1cc(-c2nn3c(CN4CCOCC4)nnc3s2)ccn1` the figure was 60.13%.
On to `Cc1nn(C)c2c(NCCCn3cccn3)nc(C(C)C)nc12`, for which the “Percent Effect” value (10 µM) worked out at 10.17%.
As to `Cc1cc(-c2nc(-c3cccc(CN4CCOCC4)c3)no2)no1`, under “10 µM”, the “Percent Effect” value is 8.772%.
Same read-out and setting: for `Cc1cccc(OCCN2CCN(Cc3noc(C)n3)CC2)c1` the value was -13.55%.
With `Cc1ccc(C(=O)NCCCN2CCCC2)cc1`, where the note is “50 µM”, the “Percent Effect” value was 3.9%.
As to `CCn1nc(C)c2nc(C(C)C)nc(NCC(C)C)c21`, the “Percent Effect” value (10 µM) is on record as 49.36%.
The same measure, in the same setting: with `Cc1nc(NCc2ccccn2)c2c(n1)c(C)nn2C` the figure was 13.62%; with `COc1ccc(NS(=O)(=O)c2cnc(NC(C)=O)s2)cc1`, 74.55%.
For `CC1(c2ccccc2)CCCN(Cc2cncn2C2CCCC2)C1` (configuration not stated), the “Percent Effect” value (10 µM) turned out to be 64.76%.
The same measure, in the same setting: for `CCn1c(NCc2ccc(OC)cc2)nc2c(C)nn(C)c2c1=O` the value was 69.56%.
For `CCC=C(C)C(=O)NCC(C)N1CCN(CC)CC1` (configuration not stated), the “Percent Effect” value (50 µM) was 11.7%.
On the same count and under the same terms, for `NCC1CCCN(c2ncccn2)C1` (configuration not stated) the value was 3.495%; for `CCCc1nc(C)cc(NCCO)n1`, 22.28%.
With `CCC(OC)c1n[nH]c(=O)n1Cc1cccc(OC)c1` (configuration not stated), the “Percent Effect” value (50 µM) stood at -6.855%.
As to `CC(C)C(=O)Nc1cc(C(C)(C)C)nn1-c1ccccn1`, the “Percent Effect” value (10 µM) is recorded as -3.105%.
On the same count and under the same terms, for `COCc1ccccc1C(=O)N1CCCC(c2cc(C)[nH]n2)C1` (configuration not stated) the value was -0.6285%; for `Cc1ccc(C)c(-c2[nH]c3ccccc3c2C(=O)O)c1`, 7.079%; for `c1cnc(-c2nn3c(CN4CCCCCC4)nnc3s2)cn1`, 65.52%.
The same measure, in the same setting: with `COc1ccc(F)c(CN(CCCn2ccnc2)Cc2ccc(C)s2)c1.O=C(O)CC(O)(CC(=O)O)C(=O)O` the figure was 53.53%.
On to `N#CCC1COc2ccccc2O1` (configuration not stated), for which the “Percent Effect” value (50 µM) was -13.18%.
On the same count and under the same terms, with `COCc1nnc(-c2ccc3c(c2)OCO3)o1` the figure was 23.78%.
Same read-out and setting: with `NC(=O)CN1CCCN(C(=O)c2ccc(Br)o2)CC1` the figure was -5.913%; with `O=C(CN1CCN(CCO)CC1)Nc1ccc(Br)cn1`, 2.183%.
For `CCC(C)N(C)CCC(=O)Nc1ccc(C(N)=O)cc1` (configuration not stated), under “50 µM”, the “Percent Effect” value was -26.89%.
In the case of `CCC1=NC(SCC(=O)c2ccc(C)cc2)c2cc(CC)sc2N1` (configuration not stated), where the note is “10 µM”, the “Percent Effect” value is 65.66%.
Same read-out and setting: for `CC(=O)Nc1ncc(S(=O)(=O)Nc2ccc3c(c2)OCCO3)s1` the value was 68.62%.
On the same count and under the same terms, with `CC(O)CNC(=O)NCc1cccnc1OC1CCCC1` (configuration not stated) the figure was -1.891%; with `Cn1nnc2c1C(COCC1CC1)CN(C(=O)Cc1ccsc1)C2` (configuration not stated), -4.213%.
Still for that read-out and setting: for `O=C(CCNC(=O)c1ccoc1)NCc1ccccc1F` the value was -6.438%; for `Cn1cccc1CNCC1CCCn2cc(C(C)(C)C)nc21` (configuration not stated), 2.504%; for `CN(C)S(=O)(=O)c1ccc(-c2nc(C#N)c(NC3CC3)o2)o1`, -1.829%.
Regarding `CCn1nc(C)c2nc(C(C)C)nc(NCC(C)O)c21` (configuration not stated), where the note is “10 µM”, the “Percent Effect” value came out at 75.76%.
Take `NCc1cccc(CN2CCCC2=O)c1`: under “50 µM”, the “Percent Effect” value was -4.942%.
Same read-out and setting: with `COc1cccc(CC(=O)N2CCNC(=O)C2)c1` the figure was 4.575%; with `Cc1nnsc1CN(C)C(=O)c1ccccc1`, 22.64%; with `NCc1cccc(C(F)(F)F)n1`, 30.32%.
Same read-out and setting: for `CC1COc2ccccc2N1CC(N)=O` (configuration not stated) the value was -5.521%; for `Cc1ccc(C(=O)NCC(C)(C)N(C)C)cn1`, -0.683%.
As to `COC[C@@H]1CCC[C@@]12CN(Cc1ccco1)CCO2.O=C(O)C(F)(F)F`, the “Percent Effect” value (10 µM) came out at -11.03%.
Still for that read-out and setting: with `Cc1[nH]c2ccccc2c1-c1ccnc(NC[C@H](O)CO)n1` the figure was 15.34%.
Still for that read-out and setting: with `OC[C@H]1CCCN1c1nccc(-c2c[nH]nc2C2CCCCC2)n1` the figure was 54.25%.
On the same count and under the same terms, for `N#Cc1c(Cl)nsc1NCc1cccnc1OCC(F)(F)F` the value was 25.91%.
As for `C[C@@H]1CN(C(=O)c2ccc(=O)[nH]c2)C[C@]1(C)O`, the “Percent Effect” value (50 µM) is listed as 3.055%.
For `COc1ccc(C(C)Nc2nc3c(C)nn(C)c3c(=O)n2C)cc1` (configuration not stated), the “Percent Effect” value (10 µM) is on record as 18.77%.
The same measure, in the same setting: with `CN(C)S(=O)(=O)c1ccc(-c2nc(C#N)c(NC(C)(C)C)o2)o1.Cl` the figure was 91.6%.
Same read-out and setting: for `O=C(Nc1ccccn1)NC1CCN(c2ccccc2OC(F)F)C1` (configuration not stated) the value was 20.62%.
On to `COCCN(CCC#N)S(=O)(=O)c1ncn(C)c1Cl`, for which the “Percent Effect” value (50 µM) stood at 2.241%.
Still for that read-out and setting: for `COCC(O)CN(C)CCn1cc(Br)cn1` (configuration not stated) the value was 16.66%; for `OCCN1CCN(c2ccc3nnnn3n2)CC1`, 0.916%; for `CCS(=O)(=O)Nc1ccc(C(=O)NC2CC2)cc1`, -14.67%.
With `Cc1cc(C)n(C2=NC(NCCC(C)C)c3c(sc4c3CCCC4)N2)n1` (configuration not stated), the “Percent Effect” value (10 µM) amounted to -32.33%.
Still for that read-out and setting: with `CC(NC(=O)NCCCN1CCCCCC1=O)c1nncn1C` (configuration not stated) the figure was 20.07%; with `O=C(Nc1cccnc1)NC1CCN(c2ccccc2OC(F)F)C1` (configuration not stated), -3.215%.
Still for that read-out and setting: for `O=C(O)C(F)(F)F.O=C([C@@H]1CCO[C@@H]2CCN(Cc3ccc(F)cc3)C[C@H]21)N1CCCCO1` the value was 73.44%.
For `Cc1csc(S(=O)(=O)NCCCOCC2CCCO2)n1` (configuration not stated), the “Percent Effect” value (50 µM) amounted to -3.897%.
Still for that read-out and setting: for `CNC1CCN(c2cc(OC)cc(OC)c2)C1` (configuration not stated) the value was -16.53%; for `CN(C)c1ncccc1CNC(=O)c1ccoc1`, -3.271%; for `CC(=O)Nc1ccc(C(C)N)cc1` (configuration not stated), -11.91%.
For `CC(C)S(=O)(=O)N(C)C(=O)c1cc(Br)c2c(c1)OCO2`, the “Percent Effect” value (50 µM) was 10.61%.
The same measure, in the same setting: for `NC1CN(S(=O)(=O)c2ccc3c(c2)OCCO3)C1` the value was 61.03%.
